From PubChem BioAssay (NCATS) come the findings set out here.

Assay [1] can be described thus: MultiTox-Fluor Cytotoxicity Assay - LYMP1-002 - Dead Cells (AID 960; active = well fitted curve in the direction sought with a large enough effect; an effect the other way counts as inactive or inconclusive;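 note: 0% = DMSO and 100% = tetraoctylammonium bromide; nearly all actives have a fitted effect of over 60% in size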). A digest of the protocol:
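Dead-cell fluorescence (Ex/Em 485/520) after 16 h compound exposure at 37 C of LYMP1-002 lymphoblastoid cells in complete medium; AC50 by Hill equation, with data scaled between DMSO and 15 uM tetraoctylammonium bromide.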

For assay [2], the target named is Estrogen receptor (Homo sapiens) (UniProt P03372). Nature of the assay: qHTS assay for small molecule antagonists of estrogen receptor alpha signaling (AID 588513; active = well fitted curve in the direction sought with a large enough effect in the signal ratio, with a control signal flat, not every such curve was filed as active; the % refers to the signal ratio; note: % is set by controls: 0 for no effect and ±100 for the full control effect). Put shortly: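 Fluorescence from CCF4 substrate after 2 h at room temperature gave reporter activity; cells had been exposed to compound and 0.5nM 17-beta-estradiol for 18 h at 37 C. Hill-equation fitting yielded IC50 and maximal response.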

The target is the same in assay [3]. Nature of the assay: qHTS assay for small molecule agonists of estrogen receptor alpha signaling (AID 588514).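 For activation: 0% = vehicle only and 100% = reference agonist.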 Note: nearly all actives have a fitted effect of over 70% in size. Note: potency is the fitted concentration of half-maximal effect. A digest of the protocol:
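EC50 and efficacy came from Hill fits of beta-lactamase reporter signal (CCF4 dye, 2 h at room temperature) scaled between DMSO and 20 nM 17-beta-estradiol. Agonist mode: HEK293 ER-alpha-UAS-bla cells in charcoal/dextran-stripped serum medium, 18 h compound exposure at 37 C.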
(In qHTS, concentration-response curves come from the screen itself.)

In assay [4] the target is Peroxisome proliferator-activated receptor gamma (Homo sapiens) (UniProt P37231). Nature of the assay: qHTS assay for small molecule agonists of peroxisome proliferator-activated receptor gamma signaling (AID 588536; active = well fitted curve in the direction sought with a large enough effect in the signal ratio, with a control signal flat, not every such curve was filed as active; the % refers to the signal ratio;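 note: 0% = DMSO basal wells and 100% = rosiglitazone at 2 µM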). Put shortly: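 Cells were plated and held 6–6.5 h at 37 C, then compounds were added as a titration series. After a further 16 h, CCF4 dye was loaded for 2 h at room temperature and emission at 460/530 nm recorded.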

Assay [5] addresses Thyroid hormone receptor beta (Homo sapiens) (UniProt P10828). Nature of the assay: qHTS assay for small molecule antagonists of thyroid hormone receptor beta signaling (AID 588547; active = well fitted inhibition curve with a large enough effect in the signal ratio, with a control signal flat, not every such curve was filed as active; the % refers to the signal ratio;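 note: cells stimulated with 0.4 nM T3 agonist during compound exposure; series mostly up to about 77 µM; % is set by controls: 0 for no effect and ±100 for the full control effect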). The following applies: TR-UAS-bla HEK293, beta-lactamase ratio, antagonist mode, 18 h. Put shortly:
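Inhibition of T3-driven (0.4nM final) beta-lactamase reporter activity was measured over 0.59 nM to 92 uM compound after 18 h at 37 C. The cells were GripTite HEK293 TR-UAS-bla in charcoal/dextran-stripped serum, with CCF4 ratio read-out and IC50 from Hill fits.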

Assay [6] has as its target Voltage-gated inwardly rectifying potassium channel KCNH2 (Homo sapiens) (UniProt Q12809). As to the kind of experiment: qHTS Assay for Small Molecule Inhibitors of the Human hERG Channel Activity (AID 588834; active = well fitted curve in the direction sought with a large enough effect; an effect the other way counts as inactive or inconclusive;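 note: top concentration of the series differs between compounds; % is set by controls: 0 for no effect and ±100 for the full control effect; lower thallium flux fluorescence means stronger hERG block; nearly all actives have a fitted effect of over 50% in size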). A digest of the protocol: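 Step 1: BacMam hERG transduction of U2OS, 4 hrs RT. Step 2: overnight 37 °C, plate 2000 cells/well, 4 hr. Step 3: FluxOR load, compound 10 min, stimulate, read fluorescence.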

Assay [7] in a line: qHTS assay for small molecule activators of the p53 signaling pathway (AID 651743; active = well fitted activation curve with a large enough effect in the signal ratio, not every such curve was filed as active; the % refers to the signal ratio; note: series mostly up to about 92 µM; % of control where 0% means no effect). The following applies: HCT-116 p53RE-bla, beta-lactamase FRET ratio, 16 h; activation: stronger effect = higher value. A digest of the protocol: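 After 16 hours compound treatment at 37 C, HCT-116 cells stably expressing p53RE-driven beta-lactamase were loaded with LiveBLAzer B/G FRET substrate for 2 hours at room temperature. Fluorescence intensity served as the p53 activation read-out.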

In assay [8] the target is Tumor necrosis factor (Homo sapiens) (UniProt P01375). Nature of the assay: qHTS assay to identify small molecules that stimulate Tumor Necrosis Factor-alpha (TNF-alpha) secretion (AID 651757; active = well fitted curve in the direction sought with a large enough effect in the signal ratio; the % refers to the signal ratio; note: 0% is about no effect). A digest of the protocol:
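Secreted TNF-alpha quantified by TR-FRET sandwich of two labeled anti-TNF-alpha antibodies, incubated 3 hr at room temperature. Preceded by 17 hr, 37 C compound treatment of THP-1 cells at 3000 cells/well.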

The nature of assay [9]: qHTS assay for environmental chemicals that activate the Aryl hydrocarbon Receptor (AhR) signaling pathway (AID 651777; active = well fitted curve in the direction sought with a large enough effect; an effect the other way counts as inactive or inconclusive; note: nearly all actives have a fitted effect of over 15% in size; note: potency is the fitted concentration of half-maximal effect; for activation: % of control where 0% means no effect). Conditions: 1A2-DRE human hepatoma cells, luciferase, 24 h; activation: stronger effect = higher value. Put shortly:
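Stable CYP1A2 promoter/DRE-luciferase human hepatoma line treated 24 hr; One-Glo luminescence, 30 min RT.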

Assay [10] is described as follows: qHTS assay for small molecule agonists of the antioxidant response element (ARE) signaling pathway measured by Nrf2-dependant transcriptional activity (AID 720636; active = well fitted curve in the direction sought with a large enough effect in the repeat runs; an effect the other way counts as inactive or inconclusive; note: potency is the fitted concentration of half-maximal effect;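 for activation: HepG2 cells with an ARE-driven luciferase reporter; % of control where 0% means no effect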). Put shortly:
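Reporter gene assay, HepG2 ARE-luc: 16 hr compound, 37 C, 5% CO2; read-out luciferase luminescence.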

Assay [11] is described as follows: qHTS assay for small molecule antagonists of the retinoid-related orphan receptor gamma (ROR-gamma) signaling pathway - cell viability counter screen (AID 720652; active = well fitted curve in the direction sought with a large enough effect in the repeat runs; an effect the other way counts as inactive or inconclusive;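 note: compound exposure lasted 16 hr before ATP read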; note: potency is the fitted concentration of half-maximal effect). Put shortly: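 Cytotoxicity counter screen: intracellular ATP (CellTiter-Glo luminescence) measured in the doxycycline-induced CHO RORE-luciferase reporter line after 16 hr compound exposure at 37 C, 5% CO2.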

The target of assay [12] is Nuclear receptor subfamily 1 group I member 2 (Rattus norvegicus) (UniProt Q9R1A7). Nature of the assay: qHTS assay for small molecule activators of the rat pregnane X receptor (rPXR) signaling pathway (AID 651751; call rule not given here; note: 0% is about no effect). The following applies: rPXR reporter cells, luciferase (One-Glo), 24 h.
A short description of assay [13]: qHTS assay for small molecule activators of the human pregnane X receptor (PXR) signaling pathway (AID 720659; call rule not given here; note: 0% is about no effect).
The nature of assay [14]: MultiTox-Fluor Cytotoxicity Assay - LYMP1-001 - Live Cells (AID 947; active = well fitted curve in the direction sought with a large enough effect; an effect the other way counts as inactive or inconclusive;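 note: 0% = DMSO only and full inhibition = tetraoctylammonium bromide control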).
Assay [15] has as its target Glucocorticoid receptor (Homo sapiens) (UniProt P04150). Nature of the assay: qHTS assay for small molecule agonists of glucocorticoid receptor signaling (AID 588532; active = well fitted curve in the direction sought with a large enough effect in the signal ratio, with a control signal flat; the % refers to the signal ratio;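 note: 100% = dexamethasone at 0.1 µM and 0% = DMSO only wells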). Conditions: HeLa MMTV-bla, beta-lactamase ratio, agonist, 18 h; stronger effect = higher value; percent of dexamethasone control, DMSO zero. Put shortly: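 Agonist-mode qHTS: GRE-driven beta-lactamase in HeLa cells exposed 18 h to titrated compounds (up to 92 uM), then CCF4 ratio read after 2 h at RT; Hill-fitted EC50, efficacy relative to 0.1 uM dexamethasone.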

For assay [16], the target named is Vitamin D3 receptor (Homo sapiens) (UniProt P11473). Nature of the assay: qHTS assay for small molecule antagonists of vitamin D receptor signaling (AID 588541).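 Note: receptor activated by calcitriol during compound treatment; series mostly up to about 77 µM; % is set by controls: 0 for no effect and ±100 for the full control effect.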 A digest of the protocol: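 Antagonist-mode beta-lactamase reporter assay: HEK293T VDR-UAS-bla cells were exposed to titrated compound alongside 1-alpha,25-dihydroxyvitamin D3 at 3 nM final for 16 h. Values were normalized to the 50 nM agonist control and DMSO basal, with IC50 and efficacy from Hill equation fits.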

Assay [17] shares this target. Nature of the assay: qHTS assay for small molecule agonists of vitamin D receptor signaling (AID 588543).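 Note: 0% = DMSO basal and 100% = reference agonist control.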 A digest of the protocol: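 Reporter cells (HEK293T, VDR-UAS-bla) were seeded in medium with 2% charcoal-stripped serum and incubated 5 h, then compounds in concentration series were added for 16 h at 37 °C. Stimulation was scaled between DMSO basal and 50 nM 1α,25-dihydroxyvitamin D3.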

Assay [18] can be described thus: qHTS assay for small molecule agonists of retinoid X receptor alpha signaling (AID 588544).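 For activation: 0% = DMSO basal wells and 100% = reference agonist.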 Conditions: HEK293T RXRa-UAS-bla, beta-lactamase reporter, 18 h; 530 nm emission.
In assay [19] the target is Retinoic acid receptor RXR-alpha (Homo sapiens) (UniProt P19793). Described as above.
The nature of assay [20]: qHTS assay for small molecule disruptors of the mitochondrial membrane potential - 1 hr assay (AID 651754). Note: nearly all actives have a fitted effect of over 35% in size. Note: potency is the fitted concentration of half-maximal effect. Put shortly:
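Mitochondrial potential in living HepG2 cells after 1 hr compound treatment at 37C was read with Mito-MPS dye added for a further 30 min. Red aggregate and green monomer fluorescence were measured; loss of potential leaves dye as cytoplasmic monomers.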

Each structure is given as a SMILES string. Several values for one entry are separate records, joined by “and”; a condition that tells them apart may be missing. Equal entries are not always repeated. Results filed as inconclusive are left out. Activity calls are given as the source filed them. Unless noted, calls come from the whole dose curve.

Sequence of Peroxisome proliferator-activated receptor gamma (Homo sapiens) (P37231 whole entry, looked up): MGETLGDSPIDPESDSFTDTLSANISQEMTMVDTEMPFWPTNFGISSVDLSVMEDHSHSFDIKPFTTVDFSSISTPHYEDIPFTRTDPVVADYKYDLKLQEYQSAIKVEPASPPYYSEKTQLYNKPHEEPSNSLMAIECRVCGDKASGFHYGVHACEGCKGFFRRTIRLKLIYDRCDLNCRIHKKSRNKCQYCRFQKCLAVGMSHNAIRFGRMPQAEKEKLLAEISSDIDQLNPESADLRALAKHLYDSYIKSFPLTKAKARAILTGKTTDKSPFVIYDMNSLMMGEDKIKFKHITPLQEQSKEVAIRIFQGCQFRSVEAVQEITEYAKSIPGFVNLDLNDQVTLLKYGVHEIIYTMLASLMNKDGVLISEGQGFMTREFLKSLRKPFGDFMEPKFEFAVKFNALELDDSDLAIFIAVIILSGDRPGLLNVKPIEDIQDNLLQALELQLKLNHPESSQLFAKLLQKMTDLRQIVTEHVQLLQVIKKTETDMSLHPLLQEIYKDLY
Sequence of Retinoic acid receptor RXR-alpha (Homo sapiens) (P19793 whole entry, looked up): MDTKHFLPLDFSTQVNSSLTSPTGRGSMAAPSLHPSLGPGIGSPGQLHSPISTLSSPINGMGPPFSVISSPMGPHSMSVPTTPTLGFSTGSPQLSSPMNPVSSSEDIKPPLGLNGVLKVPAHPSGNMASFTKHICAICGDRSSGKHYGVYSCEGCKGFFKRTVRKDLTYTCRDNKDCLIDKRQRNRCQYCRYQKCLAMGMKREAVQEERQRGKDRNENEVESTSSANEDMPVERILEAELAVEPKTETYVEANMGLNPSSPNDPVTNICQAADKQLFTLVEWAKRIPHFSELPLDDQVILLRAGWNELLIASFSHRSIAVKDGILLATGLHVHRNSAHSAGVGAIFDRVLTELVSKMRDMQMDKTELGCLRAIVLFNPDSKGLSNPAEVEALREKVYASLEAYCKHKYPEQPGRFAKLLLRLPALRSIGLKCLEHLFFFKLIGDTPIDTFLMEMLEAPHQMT
Sequence of Glucocorticoid receptor (Homo sapiens) (P04150 whole entry, looked up): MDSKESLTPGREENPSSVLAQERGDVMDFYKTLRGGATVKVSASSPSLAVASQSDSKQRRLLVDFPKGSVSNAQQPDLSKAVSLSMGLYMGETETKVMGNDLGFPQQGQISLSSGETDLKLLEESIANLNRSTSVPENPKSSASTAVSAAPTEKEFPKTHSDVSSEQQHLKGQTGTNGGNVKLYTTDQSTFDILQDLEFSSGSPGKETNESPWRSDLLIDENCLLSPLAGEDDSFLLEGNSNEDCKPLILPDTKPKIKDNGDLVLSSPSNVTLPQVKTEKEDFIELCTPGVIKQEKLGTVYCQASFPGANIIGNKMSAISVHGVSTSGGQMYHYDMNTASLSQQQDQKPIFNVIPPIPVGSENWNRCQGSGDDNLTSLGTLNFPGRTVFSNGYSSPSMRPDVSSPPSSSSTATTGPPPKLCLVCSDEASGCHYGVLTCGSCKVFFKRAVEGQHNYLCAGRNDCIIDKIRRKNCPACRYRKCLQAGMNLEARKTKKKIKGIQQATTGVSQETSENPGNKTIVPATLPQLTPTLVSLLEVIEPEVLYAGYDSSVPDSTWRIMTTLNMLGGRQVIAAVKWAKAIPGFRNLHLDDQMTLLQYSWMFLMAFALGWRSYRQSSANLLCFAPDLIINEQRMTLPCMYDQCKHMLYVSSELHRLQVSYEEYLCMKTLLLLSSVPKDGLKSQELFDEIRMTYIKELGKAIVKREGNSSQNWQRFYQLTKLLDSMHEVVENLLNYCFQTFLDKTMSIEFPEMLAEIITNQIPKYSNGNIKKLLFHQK
Sequence of Voltage-gated inwardly rectifying potassium channel KCNH2 (Homo sapiens) (Q12809 whole entry, looked up): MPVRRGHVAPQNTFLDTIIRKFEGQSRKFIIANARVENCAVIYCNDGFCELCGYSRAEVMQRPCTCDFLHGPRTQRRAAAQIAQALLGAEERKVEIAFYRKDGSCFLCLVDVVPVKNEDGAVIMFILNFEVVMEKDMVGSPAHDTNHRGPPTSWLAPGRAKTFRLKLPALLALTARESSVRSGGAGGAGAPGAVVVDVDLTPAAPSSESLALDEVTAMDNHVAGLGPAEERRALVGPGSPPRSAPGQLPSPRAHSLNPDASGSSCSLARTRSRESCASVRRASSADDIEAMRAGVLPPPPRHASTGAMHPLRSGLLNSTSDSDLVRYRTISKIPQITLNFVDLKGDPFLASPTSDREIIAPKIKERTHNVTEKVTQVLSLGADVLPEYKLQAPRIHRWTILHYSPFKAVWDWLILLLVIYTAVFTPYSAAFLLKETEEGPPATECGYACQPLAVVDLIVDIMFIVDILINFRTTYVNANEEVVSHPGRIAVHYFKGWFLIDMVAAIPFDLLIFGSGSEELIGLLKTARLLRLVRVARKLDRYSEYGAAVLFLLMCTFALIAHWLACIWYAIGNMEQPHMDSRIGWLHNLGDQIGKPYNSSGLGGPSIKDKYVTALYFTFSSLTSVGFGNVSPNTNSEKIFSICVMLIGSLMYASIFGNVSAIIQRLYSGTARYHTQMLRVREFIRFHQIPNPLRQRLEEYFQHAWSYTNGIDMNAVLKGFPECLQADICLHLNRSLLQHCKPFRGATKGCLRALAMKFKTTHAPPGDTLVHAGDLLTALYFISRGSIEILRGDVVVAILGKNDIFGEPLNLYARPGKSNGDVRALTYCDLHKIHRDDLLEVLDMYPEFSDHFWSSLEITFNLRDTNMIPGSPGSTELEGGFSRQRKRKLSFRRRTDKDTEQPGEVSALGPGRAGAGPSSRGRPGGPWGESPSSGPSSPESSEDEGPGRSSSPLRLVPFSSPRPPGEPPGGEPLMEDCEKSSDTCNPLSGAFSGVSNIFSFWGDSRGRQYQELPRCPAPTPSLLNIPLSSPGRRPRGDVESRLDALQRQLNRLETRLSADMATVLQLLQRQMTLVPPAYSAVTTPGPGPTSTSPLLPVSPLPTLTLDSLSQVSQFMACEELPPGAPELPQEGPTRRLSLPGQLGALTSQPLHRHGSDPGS
Sequence of Nuclear receptor subfamily 1 group I member 2 (Rattus norvegicus) (Q9R1A7 whole entry, looked up): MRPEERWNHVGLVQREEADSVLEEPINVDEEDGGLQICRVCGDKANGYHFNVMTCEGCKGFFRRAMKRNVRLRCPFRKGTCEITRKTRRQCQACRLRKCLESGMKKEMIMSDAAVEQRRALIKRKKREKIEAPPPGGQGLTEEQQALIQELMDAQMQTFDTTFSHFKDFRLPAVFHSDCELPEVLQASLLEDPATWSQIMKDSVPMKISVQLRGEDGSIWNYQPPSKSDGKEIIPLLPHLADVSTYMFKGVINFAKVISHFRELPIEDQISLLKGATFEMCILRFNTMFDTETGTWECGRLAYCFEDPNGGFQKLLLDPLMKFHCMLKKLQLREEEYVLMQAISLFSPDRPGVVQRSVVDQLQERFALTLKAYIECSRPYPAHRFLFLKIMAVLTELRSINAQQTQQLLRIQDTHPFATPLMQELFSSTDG
Sequence of Thyroid hormone receptor beta (Homo sapiens) (P10828 whole entry, looked up): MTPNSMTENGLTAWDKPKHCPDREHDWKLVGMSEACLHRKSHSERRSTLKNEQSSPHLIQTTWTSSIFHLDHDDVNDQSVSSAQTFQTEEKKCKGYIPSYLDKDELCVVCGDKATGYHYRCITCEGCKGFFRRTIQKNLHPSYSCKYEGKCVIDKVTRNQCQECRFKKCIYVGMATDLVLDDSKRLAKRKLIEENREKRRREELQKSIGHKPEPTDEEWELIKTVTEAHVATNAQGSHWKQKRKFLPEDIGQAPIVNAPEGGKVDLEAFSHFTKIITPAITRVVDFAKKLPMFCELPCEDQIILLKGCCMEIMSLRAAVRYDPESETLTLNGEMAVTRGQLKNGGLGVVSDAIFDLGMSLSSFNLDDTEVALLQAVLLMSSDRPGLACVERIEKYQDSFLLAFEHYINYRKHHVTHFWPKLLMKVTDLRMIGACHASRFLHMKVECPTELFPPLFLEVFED
Sequence of Vitamin D3 receptor (Homo sapiens) (P11473 whole entry, looked up): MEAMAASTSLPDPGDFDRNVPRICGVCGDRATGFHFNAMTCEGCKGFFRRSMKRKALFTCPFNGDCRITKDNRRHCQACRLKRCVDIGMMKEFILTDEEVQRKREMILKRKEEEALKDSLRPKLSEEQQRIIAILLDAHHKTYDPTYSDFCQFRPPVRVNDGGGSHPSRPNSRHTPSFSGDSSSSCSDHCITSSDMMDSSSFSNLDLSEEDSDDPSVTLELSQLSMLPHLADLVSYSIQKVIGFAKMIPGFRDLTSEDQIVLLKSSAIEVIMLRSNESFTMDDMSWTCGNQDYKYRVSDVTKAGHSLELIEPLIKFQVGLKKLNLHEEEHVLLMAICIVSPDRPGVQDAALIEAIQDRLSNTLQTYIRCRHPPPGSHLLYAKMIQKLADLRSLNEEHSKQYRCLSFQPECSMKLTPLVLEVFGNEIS
Sequence of Estrogen receptor (Homo sapiens) (P03372 whole entry, looked up): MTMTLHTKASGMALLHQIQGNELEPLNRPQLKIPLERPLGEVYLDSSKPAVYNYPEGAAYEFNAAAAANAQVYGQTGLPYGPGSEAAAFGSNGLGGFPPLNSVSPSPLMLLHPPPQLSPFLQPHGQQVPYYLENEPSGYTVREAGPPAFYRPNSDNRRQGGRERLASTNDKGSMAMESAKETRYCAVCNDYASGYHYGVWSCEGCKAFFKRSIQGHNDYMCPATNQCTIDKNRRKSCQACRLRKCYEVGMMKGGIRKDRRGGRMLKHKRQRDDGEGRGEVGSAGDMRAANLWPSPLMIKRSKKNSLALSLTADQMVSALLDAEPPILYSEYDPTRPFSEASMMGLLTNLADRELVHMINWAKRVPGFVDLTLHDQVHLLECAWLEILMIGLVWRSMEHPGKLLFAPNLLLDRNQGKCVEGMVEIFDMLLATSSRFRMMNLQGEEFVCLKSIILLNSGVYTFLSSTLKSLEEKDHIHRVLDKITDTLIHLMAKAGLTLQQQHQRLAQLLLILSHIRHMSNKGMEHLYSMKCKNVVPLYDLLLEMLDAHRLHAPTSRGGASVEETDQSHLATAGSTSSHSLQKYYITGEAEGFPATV

In the case of `CN(C)C=O`, the Potency result in assay [1], in assay [2], in assay [3], in assay [6], in assay [10] and in assay [11] was “inactive” throughout. In addition, the call in [4], in [8] and in assay [13] was inactive. For the same compound, the activity change % (negative = inhibition) in [5] is -4.62% (inactive) and -13.9% (inactive) and 12% (inactive). The activation was -4.49% (inactive) and -0.185% (inactive) and 0.579% (inactive) in [7]; 0.683% (inactive) and 0.177% (inactive) and 0.0089% (inactive) in assay [9]. For the same compound, the max response in [12] is 4.41% (inactive) and 5.29% (inactive) and 1.77% (inactive).

As for `O=C1c2ccccc2C(=O)C1c1ccc2ccccc2n1`, the Potency result in assay [14], in [1], in [2] and in assay [6] was “inactive” each time. In addition, the Potency is 1000 nM (active) in [3]; 944 nM (active) in [20]; 39.8 µM (active) and 7.08 µM (active) in assay [9]; 1.54 µM (active) and 1.33 µM (active) in assay [10]; 33500 nM (active) in assay [11]. In addition, the activation in assay [15] is -2.81% (inactive) and -4.97% (inactive); in assay [7], 5.56% (inactive) and 14% (inactive). Moreover, the compound was classed as inactive in assay [4], in assay [16], in assay [17] and in [19]. Moreover, the max response in assay [18] amounted to 16.7%. Moreover, in [5], the activity change % (negative = inhibition) is -15.6% (inactive).

For `CCO`, the Potency entry in assay [14], in assay [2], in assay [3], in assay [6], in assay [20] and in assay [10] was “inactive” each time. Besides, the Potency entry in assay [11] is “inactive”. Also, the activation in assay [15] was -4.6% (inactive); in [7], -1.86% (inactive); in assay [9], -1.26% (inactive). Besides, the compound was called inactive in assay [4], in assay [16], in assay [17], in assay [19], in assay [8] and in assay [13]. For the same compound, the max response was 1.82% in [18] and 0.289% (inactive) in assay [12]. Further, the activity change % (negative = inhibition) in assay [5] is -1.42% (inactive).

For the compound `Cc1ccc([N+](=O)[O-])c(C)c1`, the Potency result in assay [14], in assay [1], in [2], in assay [3], in assay [6] and in assay [20] was “inactive” throughout. Moreover, the Potency entry in assay [10] and in [11] was “inactive” throughout. In addition, the activation in [15] is -4.65% (inactive) and 0.746% (inactive); in [7], 0.814% (inactive) and -2.3% (inactive); in assay [9] it was -0.465% (inactive) and 2.75% (inactive). Besides, the result in assay [4], in assay [16], in [17], in assay [19], in [8] and in assay [13] was inactive. Besides, the max response in assay [18] was -5.33% and -0.658%; in [12], 3.04% (inactive) and -0.0498% (inactive). In addition, the activity change % (negative = inhibition) in assay [5] was -7.14% (inactive) and -11% (inactive).

With `COc1c2ccoc2cc2oc(=O)ccc12`, the Potency result in assay [14], in [1], in assay [2], in assay [3], in assay [6] and in [20] was “inactive” in each case. For the same compound, the Potency result in assay [10] and in assay [11] was “inactive” in each case. Further, the activation is 3.88% (inactive) in assay [15], 6.05% (inactive) in [7] and 1.47% (inactive) in assay [9]. Moreover, the compound was called inactive in assay [16], in assay [17], in assay [8] and in [13]. The activity change % (negative = inhibition) in assay [5] is 16.2% (inactive). In [12], the max response was 2.12% (inactive).
